Assay outcomes: PubChem, The Scripps Research Institute Molecular Screening Center
TTR transcr act: TTR transcription activation, primary screen. SH-SY5Y TTR promoter Gaussia luciferase, luminescence; 100% = recombinant luciferase protein wells. activation, % at 16.7 µM. 1.3% of 92,000 active;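 active means activation above the mean of all tested compounds plus 3 SD, cut at about 9.5% in these data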;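 further: cells exposed to compounds for one day before reading; 0% = median of all test compound wells on the plate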
TTR inh HuH7: HuH7 TTR transcription inhibition, counter-screen; inhibition, % at 16.7 µM; HuH7 TTR promoter-Gaussia luciferase reporter, luminescence; 4% of 1,100 active; AID 1117279; shares compounds with TTR transcr act;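 active means average inhibition above the solvent-only control wells' mean plus 3 SD, cut at about 15% in these data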;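 further: 0% = cells with DMSO only and 100% = cells with inhibitor control FD; inhibitors lower well luminescence so higher value means more inhibition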
TTR act confirm: confirmation of human transthyretin transcription activators; shares compounds with TTR transcr act; SHSY5Y TTR promoter Gaussia luciferase, luminescence; 100% = purified Lucia enzyme wells, no cells; activation, % at 16.7 µM; 1,100 tested, under 10 active; AID 1117280;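 active means mean activation above a set limit taken from the earlier primary screen, cut at about 11% in these data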;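 further: 0% = DMSO-treated cells and 100% = recombinant Lucia luciferase without cells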
Numbers without * were called inactive. Many of the other results were omitted from the sample, so hits are more common in it than they were.

Results for Cc1cc(C)c(-c2c(O)c3cccnc3n(C)c2=O)c(C)c1 ?
TTR transcr act: 10*; TTR inh HuH7: -10; TTR act confirm: 0

What do the screens show for `COCCNS(=O)(=O)c1cc(OC)c(Cl)cc1Cl`?
TTR transcr act: 1

What do the screens show for `COc1ccc(Cl)cc1C(=O)O/N=C(\N)c1ccncc1`?
TTR transcr act: 1

How did COc1cccc(NC(=O)C2Cc3ccccc3CN2C(=O)c2ccco2)c1 (centres undefined) do in these assays?
TTR transcr act: 1

Results for COC(=O)C1=C(C)OC(N)=C(C#N)C1c1ccccc1F (centres undefined) ?
TTR transcr act: 2

How did COC(=O)c1cccc(NC(=S)Nc2cccc(Cl)c2Cl)c1 do in these assays?
TTR transcr act: 1

How did COc1ccc(-n2c(=O)c3c4c(sc3n3c(=S)[nH]nc23)CCC4)cc1 do in these assays?
TTR transcr act: -2

Results for CCS(=O)(=O)Nc1ccc(-c2nnc(SCC(=O)OC)o2)cc1 ?
TTR transcr act: 10*; TTR inh HuH7: -7; TTR act confirm: 0

What do the screens show for `O=C(CNC(=O)c1[nH]cnc1C(=O)NC(c1ccccc1)c1ccccc1)OCc1ccccc1`?
TTR transcr act: 11*; TTR inh HuH7: -23; TTR act confirm: -1

What do the screens show for `COc1cc(-c2ccccc2)nc2ccccc12`?
TTR transcr act: 0

Results for CCC(c1nnnn1Cc1ccco1)N(Cc1ccccc1OC)Cc1cc2cc(C)ccc2[nH]c1=O (centres undefined) ?
TTR transcr act: 7

What do the screens show for `N[C@H](C(=O)Nc1ccc(Cl)cc1C(=O)c1ccc[nH]1)c1ccccc1`?
TTR transcr act: -1

How did Cc1ccc(C)c(SCC(=O)NCc2ccco2)c1 do in these assays?
TTR transcr act: 0

What do the screens show for `O=C(NCc1ccc(F)cc1)c1cc(-c2ccncc2)nc2ccccc12`?
TTR transcr act: -3

Results for C=CCn1c(Sc2nc(C)cs2)nc2c1c(=O)[nH]c(=O)n2C ?
TTR transcr act: 5

How did O=C(NC1CCCCC1)c1ccc(CS(=O)Cc2ccccc2Cl)o1 (centres undefined) do in these assays?
TTR transcr act: 1

Results for Cc1ncoc1C(=O)Nc1nccs1 ?
TTR transcr act: 10.0*; TTR inh HuH7: -9; TTR act confirm: 1

How did CC(C)(C)OC(=O)N[C@@H](COCc1ccccc1)C(=O)N[C@@H](CO)[C@H](O)[C@@H]1C[C@@H]1C(=O)N1CCCC1 do in these assays?
TTR transcr act: 4

How did CCCCOCCCNC(=O)C[C@@H]1C[C@]2(C(=O)OCC)CCC3=C2N(CCC3)C1=O do in these assays?
TTR transcr act: 0

How did C=CCN(C(=O)[C@@H](C1CC1)[C@@H](O)c1ccc2ccccc2c1)c1ccccc1 do in these assays?
TTR transcr act: -2

How did c1ccc(-c2cc(-c3ccncc3)nc3ccc4ccccc4c23)cc1 do in these assays?
TTR transcr act: 11*; TTR inh HuH7: 12; TTR act confirm: -1

How did CN(C)C=Nc1nonc1-c1ccccc1 do in these assays?
TTR transcr act: 11*; TTR inh HuH7: -8; TTR act confirm: 0

What do the screens show for `C[C@H]1COc2cc(N3CCSCC3)ccc2S(=O)(=O)N1C`?
TTR transcr act: 0

Results for CC(C)N1CCCCC(NC(=O)c2cccs2)C1=O (centres undefined) ?
TTR transcr act: 3

What do the screens show for `CC(C)(C)OC(=O)CNC(=O)c1[nH]cnc1C(=O)NCC(=O)OCc1ccccc1`?
TTR transcr act: 0

What do the screens show for `O=C1C[C@H](c2ccc3ccccc3c2)N=C2N1/C(=C\c1ccccc1)[C@@H](c1ccccc1C(F)(F)F)N2Cc1ccc2c(c1)OCO2`?
TTR transcr act: 0

What do the screens show for `CC(C)C[C@H](NC1(C(=O)NC2CCCCC2)CCOCC1)C(=O)NCC(c1ccccc1)c1ccccc1`?
TTR transcr act: 0

Results for COC(=O)[C@]12CCCCC=C1N(Cc1ccc(OC)cc1)C(=O)[C@@H]2CC(=O)N1CCOCC1 ?
TTR transcr act: 1

How did Cc1nnc(SCc2ccc(Cl)cc2)nc1/C=C/N(C)C do in these assays?
TTR transcr act: 9.7*; TTR inh HuH7: 17*; TTR act confirm: -2

Results for C[C@@H]1C(=O)O[C@@H]2CC34[C@H]5C[C@@H](C(C)(C)C)C36[C@H](OC(=O)[C@@H]6O)OC4(C(=O)O5)[C@@]12O (some centres undefined) ?
TTR transcr act: 23*; TTR inh HuH7: -7; TTR act confirm: 2

How did c1ccc(Sc2ncnc3c2oc2ccccc23)nc1 do in these assays?
TTR transcr act: 18*; TTR inh HuH7: 20*; TTR act confirm: 0

How did O=c1nc(SCc2ccc(Cl)cc2)nc(-c2ccccc2)[nH]1 do in these assays?
TTR transcr act: -1

How did COC(=O)[C@]12C[C@H](CC(=O)N3CCCCC3)C(=O)N(Cc3ccc(Cl)cc3Cl)C1=C[C@H](C1CCCC1)O[C@@H]2C do in these assays?
TTR transcr act: -1

Results for COC(=O)[C@@]1(OC(C)=O)CC(OC(C)=O)[C@H](OC(C)=O)[C@H](OC(C)=O)C1Br (some centres undefined) ?
TTR transcr act: 1

What do the screens show for `CCOC(=O)c1ccc(NC(=O)c2cccc(C)c2[N+](=O)[O-])cc1`?
TTR transcr act: 1

What do the screens show for `Cn1c2ccc(F)cc2c2ncn(Cc3ccco3)c(=O)c21`?
TTR transcr act: 0

How did O=C(c1ccc2c(=O)n(-c3ccccc3)c(=S)[nH]c2c1)N1CCCCC1 do in these assays?
TTR transcr act: 0

Results for CCCCCCC(=O)NC1CCCCN(Cc2ccccc2C)C1=O (centres undefined) ?
TTR transcr act: 0

Results for CCOC(=O)[C@]12CCCC=C1N(Cc1ccc(OC)cc1)C(=O)[C@@H]2CC(=O)N1CCCC1 ?
TTR transcr act: 0

Results for CCCc1cc(=O)[nH]c(SCC(=O)NC2CCCCC2)n1 ?
TTR transcr act: 0

What do the screens show for `Cc1cc(C)n(-c2nc3ccccc3c(=O)n2OCCOc2ccccc2)n1`?
TTR transcr act: 32*; TTR inh HuH7: -10; TTR act confirm: -1

What do the screens show for `CCCc1cc(=O)[nH]c(SCC(=O)Nc2ccc3ccccc3c2)n1`?
TTR transcr act: 1

How did CC(=O)c1sc2nc(-c3ccc(C)cc3)c3c(c2c1N)CCCC3 do in these assays?
TTR transcr act: 3

What do the screens show for `CN(C)C=Nc1c(Br)cc(Br)c2nonc12`?
TTR transcr act: -1

How did C=CCCC(=O)N[C@H]1CC[C@@]23CCCN2C(=O)CCC[C@H]3[C@H]1C do in these assays?
TTR transcr act: 0

What do the screens show for `COC(=O)c1sccc1NC(=O)c1cccc(OC)c1`?
TTR transcr act: 1

How did COCC(C)NC(=O)Cn1c(SCc2ccccc2)nc2ccccc21 (centres undefined) do in these assays?
TTR transcr act: 1

Results for O=C(Nc1cccc(C(=O)Nc2ccc(Br)cc2)c1)c1ccccc1 ?
TTR transcr act: 2
